This is part of a sample that, as a whole, favours compounds with a hit. Of some 83,000 tested, about 20% had one in any assay.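 The test compound was applied at a single concentration to cells in 96-well plates for 48 hours, and percent growth was recorded.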 A number with no mark means an inactive call. Calls of active or inactive are those of the source. Rule for the calls: active = growth percent below 10; inactive = the rest.
These compounds were tested on HL-60(TB) leukemia (assay: NCI-60 one-dose screen, 48 h (100 = growth as untreated, 0 = no growth, -100 = all killed)). Conditions: 10 µM unless noted.

| Structure (SMILES) | growth |
| --- | --- |
| C[C@]12CC[C@H]3[C@@H](CCC4=CC(=O)CC[C@@]43C)[C@@H]1CC[C@@H]2c1csc(N)n1 | 0.82% (active) |
| COc1ccc(N=C2CSc3nnc(-c4cc(F)c(Cl)cc4Cl)n3N2)cc1 | -48% (active) |
| Cc1occc1-c1nnc(SCC(=O)c2ccc(NC(=O)CC(C)C)cc2)o1 | 98.3% |
| CN(C)CCCN1c2ccccc2Sc2ccc(C(F)(F)F)cc21 | 0.95% (active) |
| N#C/C(=C\c1ccc(-c2ccccc2)o1)c1nc(-c2ccco2)cs1 | 99.3% |
| CC(C)[N+](C)(CCOC(COc1ccccc1)COc1ccccc1)C(C)C | 30.7% |
| NC(=O)C1(Nc2ccc(Br)cc2)CCCC1 | 94.8% |
| CCCCCCCCCCCCCCCCOCCCOP(=O)(O)C1CCCN(O)C1=O (centres undefined) | -13.6% (active) |
| Cc1cc(C(=O)O)c(C)n1-c1cccc(C(=O)O)c1 | 56.2% |
| CCOC(=O)CC/C(C)=N\Nc1ccc([N+](=O)[O-])cc1 | 26.4% |
| COc1cc(/C=C/C(=O)c2ccc(-n3cc(CN4CCN(c5cc6c(cc5F)c(=O)c(C(=O)O)cn6C5CC5)CC4)nn3)cc2)ccc1O | 90.3% |
| O=C(c1c[nH]c2ccccc12)c1n[nH]c(=S)n1-c1cccc(Br)c1 | 88.8% |
| CCCCC(=O)OCC1OC(n2cnc3c(=S)nc[nH]c32)C(OC(=O)CCCC)C1OC(=O)CCCC (centres undefined) | 12.5% |
| O=C1/C(=N/O)CCc2ccccc21 | 59.1% |
| CSc1nc2c(c(=O)[nH]1)N=C1c3ccccc3C(=O)C1C(c1ccc(F)cc1)N2 (centres undefined) | 91.4% |
| COc1cc(NC(=O)c2cc(O)c(C/C=C(\C)CCC=C(C)C)c(O)c2)cc2c1O[C@]1(C)CC[C@@H](O)C(C)(C)[C@H]1C2 | -7.34% (active) |
| O=[N+]([O-])c1ccc(O)c(S(=O)(=O)O)c1 | 101% |
| O=C1C(Nc2ccc(Br)cc2)=C(I)C(=O)c2ncccc21 | -43.2% (active) |
| COc1cc2nc(NC3CCC3)nc(NC3CCN(C(C)C)CC3)c2cc1OC | 4.58% (active) |
| CCOC(=O)/C(C#N)=C/c1cccc(C)c1 | 86.4% |
| Cc1ccc(-n2nc3c(c(C#N)c2=O)CC(c2ccccc2Cl)C([N+](=O)[O-])=C3O)cc1 (centres undefined) | 96% |
| O=C(CN1C(=O)NC2NC(=O)NC21)N/N=C/c1ccc(Cl)cc1Cl (centres undefined) | 99.4% |
| N=C(N)c1ccc(-c2ccc(-c3ccc(Cl)c(Cl)c3)o2)cc1 | -45.5% (active) |
| COc1ccc(C(=O)/C=C/c2cc(-c3ccc(OC)c(OC)c3)n[nH]2)cc1OC | -25.4% (active) |

From PubChem BioAssay (NCI)
